Targets with a hit are over-represented here; the source holds about 7,900 in all. About 0.6% of all pairs of compound and target were hits. Values without a mark were called inactive.
Columns and labels:
Assay in all cases: log2 fold change, soluble protein after heating vs DMSO (PISA); higher = thermal stabilisation; K562 cells, 10 uM, 30 min; active = over 0.2 and 3.5 SD of the protein, either way, in both replicates (recomputed)
IRAK-1-4 Inhibitor I = compound: C1COCCN1CCN2C3=CC=CC=C3N=C2NC(=O)C4=CC(=CC=C4)[N+](=O)[O-] [IRAK-1-4 Inhibitor I]
Procedure, shortened: (§1)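 K562 cells (2×10^6 cells/mL) were treated with 10 μM compound for 30 min, and aliquots were heated for 3 min over 48°C-58°C. Pooled aliquots were extracted in PBS with 0.5% NP-40 at 4°C, and the supernatant after 21,000xg for 90 min was measured by TMTpro 16plex LC-MS/MS with channel sums equalised. Reported thermal stability, relative to control samples and from duplicates, is a log2 fold change.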

ibrutinib = compound: C=CC(=O)N1CCC[C@@H](n2nc(-c3ccc(Oc4ccccc4)cc3)c3c(N)ncnc32)C1 [ibrutinib]
Procedure, shortened: as §1

[1] = compound: CC(=O)c1cnc2ccc(-c3cc(Cl)c(O)c(Cl)c3)nc2c1N[C@H]1CC[C@H](CN(C)C)CC1
Procedure, shortened: as §1

ralimetinib = compound: CC(C)(C)Cn1c(N)nc2ccc(-c3[nH]c(C(C)(C)C)nc3-c3ccc(F)cc3)nc21 [ralimetinib]
Procedure, shortened: as §1

[2] = compound: CC(C)(O)CC(=O)NCCn1ccc2ncnc(Nc3ccc(Oc4cccc(C(F)(F)F)c4)c(Cl)c3)c21
Procedure, shortened: as §1

[3] = compound: CC(C)C1=C2N=C(C=C(N2N=C1)NCC3=CC=CC=C3)NCCCCCCN
Procedure, shortened: as §1

[4] = compound: CC(C)C[C@@H](C=O)NC(=O)[C@H](CC(C)C)NC(=O)[C@H](CC(C)C)NC(=O)OCc1ccccc1
Procedure, shortened: as §1

pinometostat = compound: CC(C)N(C[C@H]1O[C@@H](n2cnc3c(N)ncnc32)[C@H](O)[C@@H]1O)[C@H]1C[C@@H](CCc2nc3cc(C(C)(C)C)ccc3[nH]2)C1 [pinometostat]
Procedure, shortened: as §1

[5] = compound: CC1=C(C(CC(=O)N1)C2=CC=C(C=C2)C(F)(F)F)C(=O)NC3=C(C=C4C(=C3)C=NN4)F
Procedure, shortened: as §1

[6] = compound: CC1=C(C2=C(C=C1)C(=O)C3=CC=CC=C3N2CCCN)C
Procedure, shortened: as §1

UniProt A8MWY0, sequence (A8MWY0 whole entry, looked up): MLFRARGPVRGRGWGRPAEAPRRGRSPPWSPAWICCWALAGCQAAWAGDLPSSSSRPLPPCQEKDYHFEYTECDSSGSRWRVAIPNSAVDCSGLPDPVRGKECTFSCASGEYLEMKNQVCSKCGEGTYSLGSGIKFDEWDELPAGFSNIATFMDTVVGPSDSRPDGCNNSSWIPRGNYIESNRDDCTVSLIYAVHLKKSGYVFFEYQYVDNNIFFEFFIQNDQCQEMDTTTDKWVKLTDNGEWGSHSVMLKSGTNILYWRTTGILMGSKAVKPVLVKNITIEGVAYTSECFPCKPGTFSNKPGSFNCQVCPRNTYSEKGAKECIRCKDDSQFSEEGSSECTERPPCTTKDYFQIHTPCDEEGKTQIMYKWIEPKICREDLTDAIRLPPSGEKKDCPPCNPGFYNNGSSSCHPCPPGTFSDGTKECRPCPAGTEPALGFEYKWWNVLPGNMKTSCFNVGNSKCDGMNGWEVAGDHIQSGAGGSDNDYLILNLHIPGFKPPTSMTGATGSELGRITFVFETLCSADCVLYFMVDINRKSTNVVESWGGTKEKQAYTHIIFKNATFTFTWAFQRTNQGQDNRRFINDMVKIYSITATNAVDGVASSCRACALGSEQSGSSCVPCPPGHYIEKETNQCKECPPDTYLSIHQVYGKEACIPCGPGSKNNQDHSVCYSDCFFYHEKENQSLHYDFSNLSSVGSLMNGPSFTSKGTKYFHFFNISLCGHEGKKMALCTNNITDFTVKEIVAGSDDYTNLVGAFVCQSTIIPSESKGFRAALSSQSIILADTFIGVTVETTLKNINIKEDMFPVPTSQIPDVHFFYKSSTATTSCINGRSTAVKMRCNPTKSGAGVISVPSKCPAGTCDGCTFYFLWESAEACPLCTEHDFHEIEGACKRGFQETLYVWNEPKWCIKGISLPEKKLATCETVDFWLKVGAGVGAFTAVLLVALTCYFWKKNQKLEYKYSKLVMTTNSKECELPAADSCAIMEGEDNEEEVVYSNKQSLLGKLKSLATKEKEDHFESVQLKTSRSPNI
UniProt Q96EK5, sequence (Q96EK5 whole entry, looked up): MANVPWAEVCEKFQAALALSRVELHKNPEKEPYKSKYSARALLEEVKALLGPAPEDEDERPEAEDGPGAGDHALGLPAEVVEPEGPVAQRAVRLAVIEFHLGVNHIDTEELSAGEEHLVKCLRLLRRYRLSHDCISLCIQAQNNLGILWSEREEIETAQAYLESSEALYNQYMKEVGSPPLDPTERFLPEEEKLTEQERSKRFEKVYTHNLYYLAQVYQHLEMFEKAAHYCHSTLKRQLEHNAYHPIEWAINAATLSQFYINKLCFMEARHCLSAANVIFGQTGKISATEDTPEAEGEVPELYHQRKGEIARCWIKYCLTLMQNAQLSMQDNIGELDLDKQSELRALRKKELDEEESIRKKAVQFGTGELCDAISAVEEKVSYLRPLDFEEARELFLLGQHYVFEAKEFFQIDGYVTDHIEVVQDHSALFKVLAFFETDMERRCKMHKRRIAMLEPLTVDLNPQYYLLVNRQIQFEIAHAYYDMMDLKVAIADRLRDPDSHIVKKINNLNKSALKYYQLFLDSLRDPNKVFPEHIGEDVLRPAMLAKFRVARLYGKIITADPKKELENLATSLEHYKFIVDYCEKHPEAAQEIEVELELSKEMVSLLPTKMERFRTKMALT
UniProt Q8WV07, sequence (Q8WV07 whole entry, looked up): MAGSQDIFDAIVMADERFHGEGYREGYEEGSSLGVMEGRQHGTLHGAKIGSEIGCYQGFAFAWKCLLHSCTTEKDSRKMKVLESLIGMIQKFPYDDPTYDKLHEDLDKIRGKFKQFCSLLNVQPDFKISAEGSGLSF
UniProt P46734, sequence (P46734 whole entry, looked up): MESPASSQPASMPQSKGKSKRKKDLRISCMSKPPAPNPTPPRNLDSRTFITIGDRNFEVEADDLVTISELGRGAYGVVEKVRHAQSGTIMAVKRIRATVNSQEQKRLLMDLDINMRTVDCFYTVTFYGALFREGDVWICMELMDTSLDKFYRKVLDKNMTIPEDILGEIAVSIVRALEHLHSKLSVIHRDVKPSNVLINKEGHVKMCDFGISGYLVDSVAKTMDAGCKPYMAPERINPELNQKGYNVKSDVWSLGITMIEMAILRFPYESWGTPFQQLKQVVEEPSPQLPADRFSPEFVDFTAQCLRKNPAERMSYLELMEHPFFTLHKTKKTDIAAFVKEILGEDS
UniProt Q14676, sequence (Q14676 whole entry, looked up): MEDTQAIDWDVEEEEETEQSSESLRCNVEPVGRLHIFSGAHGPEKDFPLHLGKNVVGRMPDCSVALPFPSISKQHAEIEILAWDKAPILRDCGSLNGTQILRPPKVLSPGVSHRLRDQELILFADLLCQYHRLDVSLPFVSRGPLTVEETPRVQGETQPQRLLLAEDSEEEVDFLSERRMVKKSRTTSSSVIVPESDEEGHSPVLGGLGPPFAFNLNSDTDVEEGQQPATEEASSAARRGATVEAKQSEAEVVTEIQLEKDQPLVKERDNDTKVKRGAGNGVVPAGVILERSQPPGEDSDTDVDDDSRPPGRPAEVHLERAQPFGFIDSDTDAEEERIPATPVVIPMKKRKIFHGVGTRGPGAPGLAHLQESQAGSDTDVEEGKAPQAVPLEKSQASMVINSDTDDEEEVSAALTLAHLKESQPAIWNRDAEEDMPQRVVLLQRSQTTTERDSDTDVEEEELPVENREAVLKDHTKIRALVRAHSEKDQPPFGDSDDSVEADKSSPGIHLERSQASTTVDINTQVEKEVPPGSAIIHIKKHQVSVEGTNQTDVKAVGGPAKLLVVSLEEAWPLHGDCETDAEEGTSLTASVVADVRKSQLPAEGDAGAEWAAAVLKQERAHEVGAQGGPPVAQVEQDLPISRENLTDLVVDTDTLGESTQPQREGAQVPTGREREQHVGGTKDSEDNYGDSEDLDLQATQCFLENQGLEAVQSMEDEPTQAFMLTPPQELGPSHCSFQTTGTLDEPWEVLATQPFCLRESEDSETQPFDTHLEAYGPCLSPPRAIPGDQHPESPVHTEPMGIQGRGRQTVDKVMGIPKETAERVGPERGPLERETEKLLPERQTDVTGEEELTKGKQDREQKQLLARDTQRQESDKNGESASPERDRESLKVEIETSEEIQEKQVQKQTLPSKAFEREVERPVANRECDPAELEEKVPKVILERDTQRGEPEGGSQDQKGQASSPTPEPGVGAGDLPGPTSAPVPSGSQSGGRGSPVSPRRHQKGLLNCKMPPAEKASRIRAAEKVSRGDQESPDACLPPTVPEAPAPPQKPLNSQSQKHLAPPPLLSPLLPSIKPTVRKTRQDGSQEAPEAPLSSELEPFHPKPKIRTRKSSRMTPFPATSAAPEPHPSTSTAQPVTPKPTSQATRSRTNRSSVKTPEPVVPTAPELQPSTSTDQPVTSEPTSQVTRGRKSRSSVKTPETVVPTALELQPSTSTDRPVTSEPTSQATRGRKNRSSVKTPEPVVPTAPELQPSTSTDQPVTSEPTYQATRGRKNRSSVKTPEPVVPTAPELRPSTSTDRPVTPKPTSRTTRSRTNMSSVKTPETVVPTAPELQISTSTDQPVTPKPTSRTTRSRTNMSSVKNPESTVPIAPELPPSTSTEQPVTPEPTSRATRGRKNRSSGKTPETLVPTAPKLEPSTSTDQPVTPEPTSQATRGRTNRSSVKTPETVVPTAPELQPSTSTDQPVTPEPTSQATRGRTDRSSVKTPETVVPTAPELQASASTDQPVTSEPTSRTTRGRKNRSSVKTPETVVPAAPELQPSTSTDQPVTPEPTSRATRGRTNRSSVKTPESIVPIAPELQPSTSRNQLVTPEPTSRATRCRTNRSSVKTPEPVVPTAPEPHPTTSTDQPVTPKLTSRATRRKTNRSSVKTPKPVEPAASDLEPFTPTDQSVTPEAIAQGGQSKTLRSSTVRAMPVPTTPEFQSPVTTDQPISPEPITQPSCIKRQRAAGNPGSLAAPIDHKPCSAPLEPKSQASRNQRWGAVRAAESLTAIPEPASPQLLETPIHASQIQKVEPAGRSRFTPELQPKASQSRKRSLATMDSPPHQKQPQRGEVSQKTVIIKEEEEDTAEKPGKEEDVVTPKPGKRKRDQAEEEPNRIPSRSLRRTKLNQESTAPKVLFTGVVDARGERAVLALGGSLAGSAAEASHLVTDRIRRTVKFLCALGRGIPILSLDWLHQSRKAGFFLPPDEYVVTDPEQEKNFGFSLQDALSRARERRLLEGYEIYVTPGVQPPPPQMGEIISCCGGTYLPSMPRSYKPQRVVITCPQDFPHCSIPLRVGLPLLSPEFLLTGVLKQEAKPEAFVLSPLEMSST
UniProt Q07820, sequence (Q07820 whole entry, looked up): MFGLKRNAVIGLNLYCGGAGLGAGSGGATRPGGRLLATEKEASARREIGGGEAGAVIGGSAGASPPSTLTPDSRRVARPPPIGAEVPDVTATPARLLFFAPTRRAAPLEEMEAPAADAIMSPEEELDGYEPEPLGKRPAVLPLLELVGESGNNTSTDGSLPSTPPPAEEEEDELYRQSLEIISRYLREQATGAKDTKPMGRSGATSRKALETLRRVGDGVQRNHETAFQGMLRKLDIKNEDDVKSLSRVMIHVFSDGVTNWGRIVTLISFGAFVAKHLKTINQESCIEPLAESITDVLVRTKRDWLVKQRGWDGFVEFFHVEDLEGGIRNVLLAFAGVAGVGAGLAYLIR
UniProt Q9UPY8, sequence (Q9UPY8 whole entry, looked up): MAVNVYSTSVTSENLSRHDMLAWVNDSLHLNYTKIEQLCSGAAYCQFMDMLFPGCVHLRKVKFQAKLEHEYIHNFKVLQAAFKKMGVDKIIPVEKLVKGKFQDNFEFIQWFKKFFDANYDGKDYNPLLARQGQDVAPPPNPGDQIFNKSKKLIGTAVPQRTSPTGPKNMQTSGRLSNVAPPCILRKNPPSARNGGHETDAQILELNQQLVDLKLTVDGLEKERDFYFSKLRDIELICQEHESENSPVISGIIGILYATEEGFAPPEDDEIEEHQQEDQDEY
UniProt Q5XKP0, sequence (Q5XKP0 whole entry, looked up): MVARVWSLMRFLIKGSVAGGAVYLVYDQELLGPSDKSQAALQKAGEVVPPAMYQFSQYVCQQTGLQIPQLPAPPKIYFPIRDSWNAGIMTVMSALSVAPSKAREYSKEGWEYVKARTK

| Target | log2 fold change (IRAK-1-4 Inhibitor I) | log2 fold change (ibrutinib) | log2 fold change [1] | log2 fold change (ralimetinib) | log2 fold change [2] | log2 fold change [3] | log2 fold change [4] | log2 fold change (pinometostat) | log2 fold change [5] | log2 fold change [6] |
| --- | --- | --- | --- | --- | --- | --- | --- | --- | --- | --- |
| KIF1B isoform 4 (UniProt O60333) | -0.004 | -0.017 | 0 | -0.029 | -0.063 | 0.002 | 0.002 | 0.061 | -0.057 | -0.024 |
| MAP4 (UniProt E7EVA0) | -0.058 | -0.036 | -0.022 | 0.088 | 0.013 | -0.025 | 0.049 | 0.104 | -0.046 | 0.027 |
| MAP2K3 isoform 3 (UniProt P46734) | 0.012 | 0.032 | -0.457 (active) | 0.02 | 0.059 | -0.035 | -0.022 | -0.012 | 0.064 | -0.032 |
| LUC7L2 (UniProt Q9Y383) | -0.207 | -0.026 | -0.646 (active) | 0.111 | 0.031 | -0.134 | -0.04 | -0.048 | 0.009 | -0.037 |
| LRPPRC (UniProt P42704) | -0.18 | -0.013 | -0.439 | -0.144 | -0.891 | -1.09 (active) | 0.059 | 0 | 0.062 | -0.252 |
| IGFBP4 (UniProt P22692) | 0.011 | -0.015 | 0.171 | -0.04 | 0.047 | 0.028 | 0.054 | 0.032 | 0.034 | -0.09 |
| MAPRE3 (UniProt Q9UPY8) | 0.027 | -0.044 | -0.003 | -0.142 | -0.049 | -0.079 | -0.033 | 0.019 | 0.01 | -0.029 |
| MDC1 (UniProt Q14676) | -0.012 | -0.013 | -0.013 | 0.062 | 0.122 | -0.321 | 0.176 | 0.133 | 0.001 | 0.11 |
| KEL (UniProt P23276) | -0.001 | 0.052 | -0.028 | -0.011 | 0.054 | 0.025 | -0.102 | -0.02 | -0.006 | 0.041 |
| MICOS13 (UniProt Q5XKP0) | 0.087 | -0.012 | -0.022 | -0.077 | -0.193 | -0.146 | 0.006 | -0.023 | -0.009 | -0.008 |
| MAP3K7 (UniProt O43318) | -0.123 | -0.061 | -0.075 | 0.035 | -0.207 | -0.159 | 0.05 | 0.102 | 0.024 | 0.006 |
| KPNA1 (UniProt P52294) | -0.046 | -0.073 | 0.062 | 0.089 | -0.022 | 0.084 | 0.123 | 0.071 | -0.05 | -0.26 (active) |
| LTO1 (UniProt Q8WV07) | -0.028 | 0.037 | 0.061 | 0.028 | 0.011 | -0.017 | 0 | -0.028 | 0.04 | 0.041 |
| LIAS (UniProt O43766) | 0.029 | 0.005 | 0.101 | -0.212 | -0.003 | -0.023 | 0.131 | -0.011 | 0.003 | -0.01 |
| LUZP1 (UniProt Q86V48) | -0.136 | -0.074 | 0.275 | 0.08 | 0.114 | 0.019 | 0.139 | 0.113 | 0.124 | 0.079 |
| ITM2B (UniProt Q9Y287) | -0.008 | 0.071 | -0.043 | -0.005 | -0.042 | -0.119 | 0.197 | 0.03 | 0.117 | -0.198 |
| ME2 (UniProt P23368) | 0.009 | -0.039 | 0.213 | -0.003 | 0.036 | 0.152 | 0.025 | -0.021 | -0.048 | -0.042 |
| MAPK8 isoform 3 (UniProt P45983) | 0.034 | -0.081 | 0.936 (active) | 0.271 | -0.071 | 0.012 | -0.002 | 0.05 | -0.02 | -0.1 |
| LARP4 isoform 4 (UniProt Q71RC2) | -0.091 | 0.037 | -0.128 | 0.068 | 0.046 | -0.19 | 0.059 | 0.114 | 0.133 | -0.054 |
| KIAA1324L (UniProt A8MWY0) | 0.027 | -0.056 | -0.052 | -0.024 | -0.038 | 0.024 | 0 | -0.008 | 0.034 | -0.037 |
| LTN1 isoform 3 (UniProt O94822) | -0.05 | -0.015 | -0.02 | 0.007 | -0.136 | -0.305 (active) | 0.055 | 0.098 | -0.007 | 0.093 |
| MFN2 (UniProt O95140) | -0.033 | 0.03 | -0.055 | -0.014 | 0.009 | -0.479 (active) | 0.032 | -0.017 | -0.022 | 0.049 |
| KIFBP (UniProt Q96EK5) | -0.019 | 0.011 | -0.033 | -0.02 | -0.045 | -0.172 | 0.2 | 0.019 | -0.034 | 0.054 |
| MAPK14 isoform 2 (UniProt Q16539) | -0.011 | 0.001 | 1.01 (active) | 1.48 (active) | -0.096 | -0.218 | -0.089 | -0.141 | -0.152 | -0.013 |
| MAGI1 (UniProt Q96QZ7) | 0 | 0.057 | -0.071 | 0.014 | 0.032 | -0.009 | 0.01 | 0.025 | -0.016 | 0.07 |
| MCL1 (UniProt Q07820) | 0.052 | 0.095 | -0.036 | 0.175 | -0.054 | -0.234 | 0.295 | -0.186 | 0.091 | -0.117 |
| MAGOHB (UniProt Q96A72) | -0.031 | 0.004 | 0.25 | -0.094 | 0.015 | 0.061 | 0 | -0.022 | -0.034 | 0.028 |
| IKZF1 (UniProt Q13422) | -0.017 | 0.041 | -0.069 | -0.036 | -0.015 | -0.016 | 0.011 | 0.01 | 0.02 | 0.275 |
| INTS7 (UniProt Q9NVH2) | 0.021 | -0.104 | 0.029 | 0.028 | -0.085 | -0.146 | 0.077 | -0.136 | -0.07 | 0.048 |
| MAP3K20 (UniProt Q9NYL2) | -0.043 | -0.167 | -0.654 (active) | 0.019 | -0.032 | 0.034 | 0.052 | 0.099 | 0.073 | 0.027 |
